Potency and affinity values are given separately.
System: Klebsiella pneumoniae
Conditions: Concentration 32 ug.mL-1;; ASSAY_TEST Inhibition of Bacterial Growth; detection method Absorption (OD600); MEDIA CAMHB; plate type 384well; NBS; CORNING #3640; time 18 hr

SMILES	Inhibition [%]
Cc1ccc(Oc2nccn3c(=O)n(CC(=O)Nc4cccc(Br)c4)nc23)cc1	11.55
Cc1ccc(CNC(=O)Cn2nc3ccc(SCc4ccc(Cl)cc4)nn3c2=O)cc1	9.12
Cc1[nH]c2ccccc2c1C(=O)CSc1nnc2c(=O)n(-c3ccccc3)ccn12	21.07
CCc1nnc2ccc(S(=O)(=O)N(Cc3ccc(F)cc3)c3ccccc3)cn12	-0.12
CCc1nnc2c(=O)n(CC(=O)Nc3ccc(NC(C)=O)cc3)c3ccccc3n12	5.97
CCc1nnc2c(SCC(=O)NCc3ccccc3Cl)nc3ccccc3n12	8.04
N#CCn1nc2n(CCC(=O)NC3CCCCC3)c(=O)c3ccccc3n2c1=O	0.53
CCc1cccc(NC(=O)Cn2nc3nc(N4CCCCCC4)ccn3c2=O)c1	14.42
CCc1ccc(NC(=O)Cn2nc3c4cc(-c5ccc(C)c(C)c5)nn4ccn3c2=O)cc1	5.45
COc1ccc(-c2cc3c4nn(CC(=O)NCc5ccccc5Cl)c(=O)n4ccn3n2)cc1	14.7
O=C(CSc1nnc2c(=O)n(-c3ccc(F)c(F)c3)ccn12)c1ccccc1Cl	10.86
COc1ccc(CN(c2cc(C)cc(C)c2)S(=O)(=O)c2cccn3c(C)nnc23)cc1	-1.14
Cc1ccc(-c2ccc3nn(Cc4ccc(F)cc4Cl)c(=O)n3n2)cc1C	16.15
COc1ccc(Cl)cc1NC(=O)Cn1nc2c3cc(-c4ccc(C)c(C)c4)nn3ccn2c1=O	-20.97
COc1ccc(-c2cc3c4nn(CC(=O)Nc5ccc(OC)c(Cl)c5)c(=O)n4ccn3n2)cc1	-0.45
Cc1cccc(NC(=O)CSc2nnc3c4cc(-c5ccc(F)cc5)nn4ccn23)c1C	0.2
O=C(Cn1nc2n(Cc3ccccc3)c(=O)c3ccccc3n2c1=O)Nc1ccc2c(c1)OCO2	2.83
O=c1c2nnc(SCc3ccccc3Cl)n2ccn1-c1ccc(F)c(F)c1	8.56
Cc1ccc(NC(=O)Cn2nc3ccc(-c4ccc(Cl)cc4)nn3c2=O)cc1	3.71
O=C(CSc1nc2ccccc2n2cnnc12)Nc1ccc2c(c1)OCO2	0.58
Cc1ccc(-c2nc(CSc3nc4ccccc4n4c(C(C)C)nnc34)c(C)o2)cc1	3.51
CCCCc1ccc(NC(=O)Cn2nc3c(Sc4ccccc4)nccn3c2=O)cc1	5.15
Cc1cccc(NC(=O)Cn2nc3ccc(-c4ccc(Cl)cc4)nn3c2=O)c1	7.75
COc1cc(NC(=O)Cn2nc3c4c5c(sc4ncn3c2=O)CCCC5)cc(OC)c1	4.67
CCOC(=O)C1CCCN(C(=O)Cn2nc3n(CC(C)C)c(=O)c4sccc4n3c2=O)C1 (stereo not given)	8.18

From ChEMBL document CHEMBL4513146, “CO-ADD screening of Karazin Kharkiv National University (Ukraine) compounds”
